Wnt act: activates Wnt/beta-catenin signaling in a reporter cell assay. activator, plate reader. activation, % at 9.35 µM. 1.2% of 300,000 active; in the data active = activation above about 30%, passing the limit was not always enough; inconclusive = no clear call, values can overlap the other calls;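 also: 0% = neutral control wells and 100% = positive control wells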
Statin myotox sup: suppression of simvastatin myotoxicity. 0.78% of 330,000 active. AID 602340. rescue of ATP level, % at 7.49 µM. C2C12 myotubes + simvastatin, ATP luminescence, 48 h; scaled: DMSO 0, geranylgeraniol control 100;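 active = mean ATP rescue above about 67%, or every replicate alone reaching that limit, limit read from the data, passing the limit was not always enough; inconclusive = no clear call, values can overlap the other calls; inactive = mean under the limit and some replicate under it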;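 also: myotubes were challenged with 10 µM simvastatin during compound exposure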
MITF TRPM1 HTS: MITF TRPM1 promoter activation in melanoma cells; SK-MEL-5 TRPM1-promoter luciferase, 24 h; % of positive control, neutral wells = 0; activation, % at 12.5 µM; 0.75% of 300,000 active; AID 588334;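 active = mean activation of at least 80% with every replicate also reaching 80%; inconclusive = mean reaches 80% but some replicate falls short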;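 also: 0% = neutral control wells and 100% = parthenolide positive control wells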
esBAF inh: blocks esBAF chromatin remodeling in mouse ES cells; Bmi1-luciferase knock-in reporter, 24 h; 100% = twice the neutral-well signal; reporter increase, % at 12.5 µM; 2% of 350,000 active; AID 602393; in the data active = activation above about 40%; inconclusive = no clear call, values can overlap the other calls;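 also: 0% = median of the plate's neutral control wells and 100% = double that signal; a rise in the Bmi1 reporter signal indicates esBAF inhibition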
The depositor's hits bear a star; u = inconclusive; x = no result given. Hits are enriched below; roughly 3% of the tested compounds scored in any of these assays.

SMILES	Wnt act	Statin myotox sup	MITF TRPM1 HTS	esBAF inh
Nc1nc(CSC(=S)N2CCOCC2)nc(Nc2ccccc2)n1	45*	x	118*	x
N/C(=N\c1nc2ccccc2o1)NC(=O)c1ccccc1	x	x	54	x
Cc1ccc2nc(SCC(=O)N3CCCC3)nc(=O)n2c1	4	0	11	-1
CCCCNC(=O)C1CCN(Cc2ccc(OCc3ccccc3)cc2)CC1	x	9	77	51*
Cc1ccnc(Nc2nc(-c3ccc(O)cc3O)cs2)c1	16	-6	x	79*
CC(C)CC#Cc1cnc2c(c1)C(=O)N([C@H](C)CO)C[C@H](C)[C@@H](CN(C)C(=O)CCN1CCCCC1)O2	x	2	x	3
C[C@H](CO)N1C[C@H](C)[C@@H](CN(C)S(=O)(=O)c2ccccc2)Oc2ccc(NC(=O)CCC(F)(F)F)cc2CC1=O	x	-1	x	-7
COc1ccccc1-c1ccc(Nc2cccc(C(F)(F)F)c2)nn1	x	-39	21	45*
O=C(c1ccccc1-c1nc(-c2ccccc2)no1)N1CCCC1	11	22	2	57*
COc1cc(C(=O)Nc2cccc3ncccc23)cc(OC)c1OC	-1	92*	x	-3
CCc1c(C)nc2ccc(Br)cc2c1Cl	x	-40	x	53*
CCN(C[C@@H]1N[C@@H](CO)[C@H]1c1ccc(-c2cccc(C#N)c2)cc1)C(C)=O	x	-8	x	3
C[C@@H]1CCCCO[C@@H](CN(C)Cc2ccccc2)[C@H](C)CN([C@H](C)CO)C(=O)c2cc(NC(=O)c3ccccc3)ccc2O1	x	x	x	-8
Cc1ccc(C)c(N=Nc2ccc(O)c3ncccc23)c1	-9	x	-62	x
Nc1cc(Cl)ccc1C(=O)OCC(=O)NCc1cccs1	12	-3	26	53*
C[C@@H]1CN([C@@H](C)CO)C(=O)Cc2cc(NC(=O)Nc3cccc4ccccc34)ccc2O[C@H]1CN(C)C(=O)NC1CCCCC1	x	32	x	2
O=C(N[C@H]1CC[C@H](CCNS(=O)(=O)c2ccc(F)cc2)O[C@@H]1CO)C1CCCC1	x	0	x	1
Cc1ccc(C(=O)NC2CCCCC2)cc1	17	-6	88*	12
CCCOc1ccc(/C=N/Nc2ccccn2)cc1OC	5	-32	91*	29
CCc1nonc1NC(=O)c1oc2cc(C)c(Cl)cc2c1C	0	11	33	2
CC(=O)Nc1ccc(S(=O)(=O)Nc2nc3ccc(C)cc3s2)cc1	x	-2	x	1
COC(=O)C1=C(C)N=C2SC(C)C(=O)N2C1c1cccs1 (stereo unspecified)	x	121*	x	-10
C[C@@H]1CN([C@H](C)CO)C(=O)Cc2cc(NC(=O)CCC(F)(F)F)ccc2O[C@@H]1CN(C)Cc1ccc(Cl)c(Cl)c1	x	47	x	-3
CC(C)NC(=O)Nc1ccc2c(c1)C(=O)N([C@H](C)CO)C[C@@H](C)[C@@H](CN(C)S(=O)(=O)c1ccc(Cl)cc1)OCCCC[C@@H](C)O2	x	x	x	-3
Cc1ccc(NC(=O)CNCc2cccs2)cc1Br	0	-1	16	u
SMILES	Wnt act	Statin myotox sup	MITF TRPM1 HTS	esBAF inh
O=C(C[C@@H]1C=C[C@@H](NC(=O)Nc2cc(F)ccc2F)[C@H](CO)O1)NCc1ccccn1	x	1	x	-3
Cc1ccc(CSc2nnc(-c3cccc4ccccc34)o2)cc1	0	-3	-16	-3
O=C(Nc1ccc(Cl)cc1)N1C[C@@H]2[C@H](c3ccccc31)[C@H](CO)N2C(=O)c1ccccn1	x	-1	x	23
O=C(CCCOc1ccc(Cl)cc1)N1CCCCCC1	x	11	43	62*
C[C@H](CO)N1C[C@H](C)[C@@H](CN(C)C(=O)Nc2ccc3c(c2)OCO3)OCCCC[C@H](C)Oc2ccc(NS(C)(=O)=O)cc2C1=O	x	x	x	2
Cc1nn(C)cc1/C=N/n1nnnc1N	-4	107*	15	12
COc1ccc(NC(=O)c2oc3ccccc3c2NC(=O)C2CCCO2)cc1OC (stereo unspecified)	-3	-12	24	63*
O=C(Nc1cc2c(cc1Cl)OCCCO2)c1ccccc1	11	x	60	57*
NC(=O)CC[C@@H]1NC(=O)[C@H](CO)NC(=O)c2cc([N+](=O)[O-])cc(I)c2OCC[C@@H](C(N)=O)NC1=O	-1	106*	6	-12
CCCNC(=O)C[C@H]1CC[C@H]2[C@@H](COC[C@@H](O)CN2C(=O)Nc2ccc3c(c2)OCO3)O1	x	3	x	41*
CCN1CCN(c2ccc(NC(=O)Cc3ccccc3)cc2)CC1	x	105*	3	0
Cc1ccc(Nc2cc(C)nc(-c3ccccc3O)n2)cc1	42*	-8	x	53*
COc1ccc(OC(=O)c2c(C)nn(-c3ccccc3)c2C)cc1	29	-1	71	71*
O=C(NC1CCCC1)c1noc2c1CCCCC2	43*	x	x	x
O=C(Nc1cccnc1Cl)c1cc(-c2ccco2)on1	59*	-3	x	46*
Cc1cc2nc(-c3ccc(SCC(=O)Nc4ccc5c(c4)OCCO5)nc3)[nH]c2cc1C	u	2	64	3
COc1cccc(-c2cc(C(=O)NCc3cccs3)no2)c1	3	12	134*	72*
CC(C)(C)c1ccc(OCCn2ccccc2=O)cc1	62*	-2	x	60*
C[C@H]1CN([C@@H](C)CO)C(=O)c2cc(C3=CCCC3)cnc2O[C@@H]1CN(C)Cc1ccc(F)cc1	x	5	x	-1
C[C@H](CO)N1C[C@H](C)[C@H](CN(C)Cc2ccc(C(F)(F)F)cc2)Oc2ccc(NC(=O)CCN3CCOCC3)cc2C1=O	x	10	x	2
C[C@@H]1CCCCO[C@H](CN(C)C(=O)NC2CCCCC2)[C@H](C)CN([C@@H](C)CO)C(=O)c2cc(NC(=O)NC3CCCCC3)ccc2O1	x	x	x	2
CC(C)=CCC/C(C)=C/CNC(=O)C[C@H]1C[C@H](C(=O)N2CCCCC2)[C@@]2(CCc3ccccc3)c3[nH]c4cc(CCC(=O)N(C)C)ccc4c3CCN2C1=O	1	12	-41	52*
CCN(CC)C(=O)CSc1ncnc2sc(-c3ccccc3)cc12	x	-16	x	63*
CN1CCN(S(=O)(=O)c2ccc(Cl)cc2)CC1	-3	-8	0	-3
CCOc1ccc(NC(=O)Cn2ncc3ccccc32)cc1	18	-2	73	51*
SMILES	Wnt act	Statin myotox sup	MITF TRPM1 HTS	esBAF inh
Cc1ccccc1NC(=O)CCN1C(=O)CSC1=O	-4	10	2	5
Cn1cc(CCNC(=O)c2ccc3nc(Cc4ccccc4F)oc3c2)cn1	33*	11	125*	75*
Cc1nn(-c2ccc3ccccc3c2)c(=O)c2ccccc12	61*	x	55	x
Cc1ccc(Nc2nc(N)nc(COC(=O)C3=COCCO3)n2)cc1	u	-4	95*	37
Cc1cccc(NC(=O)Nc2ccc(F)cc2)n1	12	16	45	u
O=C(Nc1ccccc1)Nc1ccc(F)cc1F	48*	x	72	x
COc1ccc(-c2cn(Cc3ccc4ccccc4c3)nn2)cc1	2	32	20	20
COCC(=O)Nc1ccc2c(c1)[C@H]1C[C@@H](CC(=O)NCc3ccccn3)O[C@H](CO)[C@H]1O2	x	3	x	-1
COc1ccc(NC(=O)Nc2ccc3c(c2)CC(=O)N([C@H](C)CO)C[C@@H](C)[C@H](CN(C)CC2CCCCC2)O3)cc1	x	-96	x	27
